PMC12431657, “Discovery and mechanistic insights of dibenzoylmethane as a broad spectrum inhibitor of coronavirus” (PLOS Pathogens, 2025)
Like-named read-outs stand apart in the source and are kept apart here. Hit rate of the full screen: of about 3,300 compounds, about 60 (2%) showed an effect of 50% or more. For the sample, strong results were picked, then their nearest neighbours and some compounds at random.

Tested on: HCoV-OC43
Parameters: species or system RD; HTS, protection from HCoV-OC43 induced cell death, luminescent cell viability (CellCounting-Lite 2.0), inhibition rate
Settings: 24 h post infection, 1 h compound pre-incubation, 10 µM, inhibitor

| Structure (SMILES) | OC43 Inhibition rate | OC43 Inhibition rate (OC43 Inhibition rate, 24 h) |
| --- | --- | --- |
| O=c1ccc2nccc3c4ccccc4n1c23 [Canthin-6-one] | -0.9% | – |
| O=C(/C=C/c1ccc(O)c(O)c1)O[C@H]1[C@H](O)C[C@](O)(C(=O)O)C[C@H]1OC(=O)/C=C/c1ccc(O)c(O)c1 [3,4-Dicaffeoylquinic acid] | 6.5% | – |
| C[N+](C)(C)[O-] [Trimethylamine N-oxide (dihydrate)] | – | -1.8% |
| CC(C)C[C@H](NC(=O)[C@@H](O)[C@H](N)Cc1ccccc1)C(=O)O [Bestatin] | – | 1.8% |
| O=C1C[C@@H](c2ccc(O)c(O)c2)Oc2c1ccc(O[C@@H]1O[C@H](CO)[C@@H](O)[C@H](O)[C@H]1O)c2O [Flavanomarein] | -5.7% | – |
| COc1cc(O)c(CC=C(C)C)c2c1C(=O)C[C@@H](c1ccc(O)cc1)O2 [(2S)-Isoxanthohumol] | 48.2% | – |
| O=C1C[C@@H](c2ccc(O)cc2)Oc2cc(O)ccc21 [Liquiritigenin] | 0.2% | – |
| COc1cc2c(cc1CC=C(C)C)C(=O)C[C@@H](c1ccc(O)cc1)O2 [Bavachinin] | 20.3% | – |
| CC(C)=CCc1cc([C@@H]2CC(=O)c3ccc(O)c(CC=C(C)C)c3O2)ccc1O [Glabrol] | 55.6% | – |
| O=C1C[C@@H](c2ccc(O)c(O)c2)Oc2cc(O)cc(O)c21 [Eriodictyol] | 0.2% | – |
| CC(C)=CCc1cc2c(cc1O)O[C@H](c1ccc(O)cc1)CC2=O [Bavachin] | 66.9% | – |
| CC(C)=CCc1c(O)cc2c(c1O)C(=O)C[C@@H](c1ccc(O)cc1)O2 [(2S)-6-Prenylnaringenin] | 54.9% | – |
| COc1cc(O)c(CC=C(C)C)c2c1C(=O)CC(c1ccc(O)cc1)O2 (stereo not drawn) [Isoxanthohumol] | 30.2% | – |
| C[C@H](CCC(=O)NCCS(=O)(=O)O)[C@H]1CC[C@H]2[C@@H]3C[C@H](O)[C@@H]4C[C@H](O)CC[C@]4(C)[C@H]3CC[C@]12C [Taurohyodeoxycholic acid] | -1.1% | – |
| COc1cccc(O)c1C(=O)O [2-Hydroxy-6-methoxybenzoic acid] | 0% | – |
| CCCCCCC/C=C\C(=O)O [(Z)-2-Decenoic acid] | 29.5% | – |
| CC(C)=CCC1C(=O)C(C(=O)CC(C)C)=C(O)C(O)(CC=C(C)C)C1=O (stereo not drawn) [Humulone] | -1% | – |
| Oc1ccc(O)c(O)c1 [1,2,4-Trihydroxybenzene] | -0.2% | – |
| COc1c2c(cc3oc(C)cc(=O)c13)OC(C(C)(C)O[C@@H]1O[C@H](CO)[C@@H](O)[C@H](O)[C@H]1O)C2 (stereo partly drawn) [5-O-Methylvisammioside] | 0.3% | – |
| COc1cc(O)ccc1/C=C/C(=O)c1ccc(O)cc1 [Echinatin] | 46.1% | – |
| COc1c(/C=C/C(=O)c2ccc(O)cc2)ccc(O)c1O [Licochalcone B] | 45.6% | – |
| C=C(C)[C@H](C)c1cc(/C=C/C(=O)c2ccc(O)cc2)c(OC)cc1O [Licochalcone E] | 55.6% | – |
| O=C1C[C@@H](c2ccc(O[C@@H]3O[C@H](CO)[C@@H](O)[C@H](O)[C@H]3O)cc2)Oc2cc(O[C@@H]3OC[C@](O)(CO)[C@H]3O)ccc21 [Liguiritigenin-7-O-D-apiosyl-4'-O-D-glucoside] | 1.2% | – |
| CCC(O)C(=O)O (stereo not drawn) [Sodium 2-hydroxybutanoate] | -6% | – |
| C[C@@H]1CC[C@]2(C(=O)O[C@@H]3O[C@H](CO)[C@@H](O)[C@H](O)[C@H]3O)CC[C@]3(C)C(=CC[C@@H]4[C@@]5(C)C[C@@H](O)[C@H](O)C(C)(C)[C@@H]5CC[C@]43C)[C@@H]2[C@]1(C)O [Rosamultin] | 1% | – |
| CC(C)=C[C@@H]1CO[C@]23C[C@]4(CO2)[C@H](CC[C@@H]2[C@@]5(C)CC[C@H](O[C@@H]6OC[C@H](O)[C@H](O[C@@H]7O[C@H](COS(=O)(=O)O)[C@@H](O)[C@H](O)[C@H]7O)[C@H]6O[C@@H]6O[C@@H](CO)[C@H](O)[C@H]6O)C(C)(C)[C@@H]5CC[C@]24C)[C@H]3[C@@]1(C)O [Bacopaside I] | 0.8% | – |
| O=C1NCN(c2ccccc2)C12CCN(CCCOc1ccc(F)cc1)CC2 [Spiramide] | 69.6% | – |

| Structure (SMILES) | OC43 Inhibition rate | OC43 Inhibition rate (OC43 Inhibition rate, 24 h) |
| --- | --- | --- |
| CC(=O)O[C@]12CCC(C(=O)O)=CC[C@]13CC[C@H]2[C@@](C)(/C=C/C=C(\C)C(=O)O)OC3=O [Pseudolaric Acid C2] | 3.3% | – |
| Cn1cncc1C[C@H](N)C(=O)O [3-Methyl-L-histidine] | -5.7% | – |
| CC[C@@H](C)O [(R)-(-)-2-Butanol] | 0.1% | – |
| CC(=O)N[C@@H](CCCCN)C(=O)O [Acetyl-L-lysine] | -0.1% | – |
| COc1cc2c(cc1OC)[C@@H](Cc1ccc(O)c(Oc3cc4c(cc3OC)CCN(C)[C@@H]4Cc3ccc(O)cc3)c1)N(C)CC2 [Liensinine] | – | 54.6% |
| COc1cc2c(cc1OC)[C@@H](Cc1ccc(O)c(Oc3cc4c(cc3OC)CCN(C)[C@@H]4Cc3ccc(O)cc3)c1)N(C)CC2 [Liensinine (Diperchlorate)] | – | 24.8% |
| COc1cc2c(cc1OC)[C@@H](Cc1ccc(O)c(Oc3cc4c(cc3OC)CCN(C)[C@@H]4Cc3ccc(O)cc3)c1)N(C)CC2 [Liensinine (perchlorate)] | – | 0.4% |
| CCCCCCCC/C=C/CCCCCCCC(=O)O [Elaidic acid] | -0.4% | – |
| O=C(/C=C/c1ccc(O)c(O)c1)O[C@@H]1[C@H](O)C[C@@](O)(C(=O)O)C[C@H]1OC(=O)/C=C/c1ccc(O)c(O)c1 [4,5-Dicaffeoylquinic acid] | -0.7% | – |
| C=C1[C@H](OC(=O)/C=C(\C)CC)C[C@@H](C(C)C)[C@@H]2[C@@H]([C@@H](C)OC(C)=O)C(=O)C[C@@H]12 [Tussilagone] | 60.7% | – |
| O=C(/C=C/C=C/c1ccccc1)CCc1ccccc1 [Alnustone] | 1.1% | – |
| C[C@@H]1O[C@@H](Oc2cc(O)c3c(=O)c(O)c(-c4ccc(O)cc4)oc3c2O)[C@H](O)[C@H](O)[C@H]1O [Rhodionin] | 0.2% | – |
| CCCCCCCCCCCCCCCCCCCCCCCCCCCC(=O)O [Octacosanoic acid] | -0.6% | – |
| C[C@@H]1O[C@@H](O[C@H]2[C@H](OC(=O)[C@]34CCC(C)(C)C[C@H]3C3=CC[C@@H]5[C@@]6(C)C[C@H](O)[C@@H]7O[C@@H]8O[C@H](CO)[C@@H](O)[C@H](O)[C@H]8O[C@@H]8OC[C@H](O)[C@H](O)[C@H]8OC(=O)C[C@@](C)(O)CC(=O)OC[C@@]7(C)[C@@H]6CC[C@@]5(C)[C@]3(C)CC4)OC[C@H](O)[C@@H]2O)[C@H](O)[C@H](O[C@@H]2OC[C@@H](O)[C@H](O)[C@H]2O)[C@H]1O [Tubeimoside I] | 57.2% | – |
| C[C@@H]1O[C@@H](O[C@H]2[C@H](O[C@H]3CC[C@@]4(C)[C@@H](CC[C@]5(C)[C@@H]4CC=C4[C@@H]6CC(C)(C)CC[C@]6(C(=O)O[C@@H]6O[C@H](CO[C@@H]7O[C@H](CO)[C@@H](O)[C@H](O)[C@H]7O)[C@@H](O)[C@H](O)[C@H]6O)CC[C@]45C)[C@]3(C)CO)OC[C@H](O)[C@@H]2O)[C@H](O)[C@H](O[C@@H]2O[C@H](CO)[C@@H](O)[C@H](O)[C@H]2O)[C@H]1O [Macranthoidin A] | -0.3% | – |
| C[C@@H]1O[C@H]2O[C@H]3[C@@H](OC[C@H](O)[C@@H]3O)OC(=O)[C@]34CCC(C)(C)C[C@H]3C3=CC[C@@H]5[C@@]6(C)C[C@H](O)[C@H](O[C@@H]7O[C@H](CO)[C@@H](O)[C@H](O)[C@H]7O[C@@H]7OC[C@H](OC(=O)C[C@](C)(O)CC(=O)O[C@@H]1[C@@H](O[C@@H]1OC[C@@H](O)[C@H](O)[C@H]1O)[C@H]2O)[C@H](O)[C@H]7O)[C@@](C)(CO)[C@@H]6CC[C@@]5(C)[C@]3(C)C[C@H]4O [Tubeimoside II] | -2.8% | – |
| CC1(C)CC[C@]2(C(=O)O)CC[C@]3(C)C(=CC[C@@H]4[C@@]5(C)CC[C@H](O[C@@H]6O[C@H](C(=O)O)[C@@H](O)[C@H](O[C@@H]7OC[C@@H](O)[C@H](O)[C@H]7O[C@@H]7O[C@H](CO)[C@@H](O)[C@H](O)[C@H]7O)[C@H]6O)C(C)(C)[C@@H]5CC[C@]43C)[C@@H]2C1 [Oleanolic acid-3-O-glucosyl(1-2)xylyl(1-3)glucosiduronic acid] | -0.1% | – |
| CC(=O)c1ccc2ccccc2c1 [2-Acetonaphthone] | -1.5% | – |
| c1cncnc1 [Pyrimidine] | -0.5% | – |
| Nc1nc(O)c2[nH]nnc2n1 [8-Azaguanine] | 54.4% | – |
| C/C=C/C=C/C(=O)O [Potassium sorbate] | – | 1.3% |
| C=C1CCC2(C(C)C)CC12 (stereo not drawn) [Sabinene] | -0.5% | – |
| C[C@@H](O)CC(=O)O [(R)-3-Hydroxybutanoic acid] | – | -0.8% |
| C[C@]12CC[C@H]3[C@@H](CC=C4C[C@@H](O)CC[C@@]43C)[C@@H]1CC[C@@H]2C(=O)CO [21-Hydroxypregnenolone] | -0.2% | – |
| CC(=O)[C@H]1CC[C@H]2[C@@H]3CC=C4C[C@@H](O)CC[C@]4(C)[C@H]3CC[C@]12C [Pregnenolone] | 1.3% | – |
| C[C@H]1[C@H]2CC[C@H]3[C@@H]4CC=C5C[C@@H](N(C)C)CC[C@]5(C)[C@H]4CC[C@]23CN1C [Conessine] | 52.4% | – |
| CC1(C)CC[C@]2(C(=O)O)CC[C@]3(C)C(=CC[C@@H]4[C@@]5(C)CC[C@@H](O)C(C)(C)[C@@H]5CC[C@]43C)[C@@H]2C1 [3-Epioleanolic acid] | -0.6% | – |
